# Data: the supplement of paper PMC8253809
# “And” between values parts separate entries of the source, which are not always exact repeats. Identical values can stand only once.
# Tested on: HGGX39 (paediatric high-grade glioma line)
# Experiment: growth inhibition (% activity, log2 RLU normalised to DMSO / staurosporine); higher = more growth inhibition
# Conditions: 33 µM
# Outline: (§1)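 In triplicate, pHGG cell lines and H9-derived neural stem cells were treated for 7 days at 37 °C, 5% CO2 with approved drugs at a single final concentration of about 33 μM, added by pin tool. CellTiter-Glo luminescence, after log2 transformation, was normalised on each plate to % activity between solvent and positive control wells. Growth inhibition is reported as the median across replicates.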
row,SMILES,growth inhibition
1,CNC[C@H](O)c1cccc(O)c1,4.28%
2,CC[C@@]1(O)C(=O)OCc2c1cc1n(c2=O)Cc2cc3c(CN(C)C)c(O)ccc3nc2-1,40.2%
3,CC(=O)N[C@H]1[C@H]([C@H](O)[C@H](O)CO)OC(C(=O)O)=C[C@@H]1NC(=N)N,1.17%
4,OC[C@H]1O[C@H](O[C@]2(CCl)O[C@H](CCl)[C@@H](O)[C@@H]2O)[C@H](O)[C@@H](O)[C@H]1Cl,-2.1%
5,C[C@]12CC[C@H](O)CC1=CC[C@@H]1[C@@H]2CC[C@]2(C)C(c3cccnc3)=CC[C@@H]12,3.94%
6,CO[C@H]1O[C@@H]2O[C@@]3(C)CC[C@H]4[C@H](C)CC[C@@H]([C@H]1C)[C@@]24OO3,3.99%
7,CN(C)CCOc1ccc(/C(=C(/CCCl)c2ccccc2)c2ccccc2)cc1,5.94%
8,CCCCOc1ccc(OCCCN2CCOCC2)cc1,8.05%
9,Cc1ccc(N(CC2=NCCN2)c2cccc(O)c2)cc1,-2.42%
10,COc1cc(C)c(/C=C/C(C)=C/C=C/C(C)=C/C(=O)O)c(C)c1C,7.33%
11,C[C@]12CCC(=O)C=C1CC[C@@H]1[C@@H]2[C@@H](O)C[C@@]2(C)[C@H]1CC[C@]2(O)C(=O)CO,3.81%
12,C[C@@H](NCCCc1cccc(C(F)(F)F)c1)c1cccc2ccccc12,5.43%
13,Clc1ccc2c(c1)CCc1cccnc1C2=C1CCNCC1,0.308%
14,CCc1cc(C(N)=S)ccn1,-1.46%

# Tested on: HGGX6 (H3.3 G34R paediatric high-grade glioma line)
# Experiment: as above
# Conditions: 33 µM
# Outline: as §1
row,SMILES,growth inhibition
1,CCN[C@H]1CN(CCCOC)S(=O)(=O)c2sc(S(N)(=O)=O)cc21,2.83%
2,C=C1CCC(O)CC1=CC=C1CCCC2(C)C1CCC2C(C)CCCC(C)(C)O (configuration not stated),0.603%
3,O=c1c(-c2ccc(O)cc2)coc2cc(O)ccc12,-0.307%
4,CC(C)Cc1ccc(C(C)C(=O)O)cc1 (configuration not stated),1.92% and 1.49%
5,Cn1c(CNc2ccc(C(=N)N)cc2)nc2cc(C(=O)N(CCC(=O)O)c3ccccn3)ccc21,-1.53%
6,CC(C)C[C@H](NC(=O)[C@H](CCc1ccccc1)NC(=O)CN1CCOCC1)C(=O)N[C@@H](Cc1ccccc1)C(=O)N[C@@H](CC(C)C)C(=O)[C@@]1(C)CO1,57.8%
7,C[N+](C)(C)CCCCCC[N+](C)(C)C,-5.38%
8,COc1cc(/C=C/C(=O)N2CCN(CC(=O)N3CCCC3)CC2)cc(OC)c1OC,-2.67%
9,O=C(CCCN1CC=C(n2c(=O)[nH]c3ccccc32)CC1)c1ccc(F)cc1,-4.16%
10,Cc1nnc(C(C)C)n1C1C[C@H]2CC[C@@H](C1)N2CC[C@H](NC(=O)C1CCC(F)(F)CC1)c1ccccc1 (stereo in doubt),-3.69%
11,CCCCC(=O)N(Cc1ccc(-c2ccccc2-c2nnn[nH]2)cc1)[C@H](C(=O)O)C(C)C,-0.244%
12,CCN(CC)C(=O)/C(C#N)=C/c1cc(O)c(O)c([N+](=O)[O-])c1,-0.625%
13,CN1CCC(=C2c3ccccc3C=Cc3ccccc32)CC1,-0.0199%
14,CCCCC(=O)O[C@]1(C(=O)CO)[C@@H](C)C[C@H]2[C@@H]3CCC4=CC(=O)C=C[C@]4(C)[C@@]3(F)[C@@H](O)C[C@@]21C,1.27%
15,O=C1OC(CN2CCOCC2)CN1/N=C/c1ccc([N+](=O)[O-])o1 (configuration not stated),0.852%
16,NC[C@@H]1O[C@H](O[C@H]2[C@@H](O)[C@H](O[C@@H]3[C@@H](O)[C@H](N)C[C@H](N)[C@H]3O[C@H]3O[C@H](CN)[C@@H](O)[C@H](O)[C@H]3N)O[C@@H]2CO)[C@H](N)[C@@H](O)[C@@H]1O,-1.34%
17,C[C@@H]1CN(c2c(F)c(F)c3c(=O)c(C(=O)O)cn(C4CC4)c3c2F)C[C@H](C)N1,-0.41%
18,NC[C@H]1O[C@H](O[C@H]2[C@H](O)[C@@H](O[C@H]3O[C@H](CO)[C@@H](O)[C@H](N)[C@H]3O)[C@H](N)C[C@@H]2N)[C@H](N)C[C@@H]1O,1.31%
19,Cn1c(=O)c2c(ncn2CC(O)CO)n(C)c1=O (configuration not stated),-0.962%
20,C[C@@H](Oc1cc(-c2cnn(C3CCNCC3)c2)cnc1N)c1c(Cl)ccc(F)c1Cl,13.5%
21,CCC(=O)NCC[C@@H]1CCc2ccc3c(c21)CCO3,-0.174%
22,CO[C@H]1C[C@@H]2CC[C@@H](C)[C@@](O)(O2)C(=O)C(=O)N2CCCC[C@H]2C(=O)O[C@H]([C@H](C)C[C@@H]2CC[C@@H](OC(=O)C(C)(CO)CO)[C@H](OC)C2)CC(=O)[C@H](C)/C=C(\C)[C@@H](O)[C@@H](OC)C(=O)[C@H](C)C[C@H](C)/C=C/C=C/C=C/1C,5.24%
23,CC1(C)S[C@@H]2[C@H](NC(=O)[C@H](NC(=O)N3CCNC3=O)c3ccccc3)C(=O)N2[C@H]1C(=O)O,-0.0472%
